16 compounds from PubChem BioAssay (EPA / NIEHS) can be followed below.

The AC50 is the midpoint of the concentration-response curve, whichever way the signal moves.

The target of assay [1] is Glucocorticoid receptor (Homo sapiens) (UniProt P04150). Briefly: ATG_GR_TRANS: Attagene TRANS-FACTORIAL HepG2 Assay for human Glucocorticoid Receptor (GR) (AID 2282978).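 Further: activators score as hits since higher reporter transcript over DMSO is fitted.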 The conditions noted are these: HepG2 Attagene TRANS GR reporter, mRNA transcription. In short, it runs like this: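 Measurement of GAL4-UAS-driven reporter mRNA in human HepG2 liver cells 24 h post-dosing, using RT-PCR with fluorescent labelling and capillary electrophoresis; the transfected constructs report exogenous NR-GAL4 chimera activity, fitted upward against DMSO.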
Glucocorticoid receptor (Homo sapiens), sequence (P04150 whole entry, looked up, the tested form may be a part): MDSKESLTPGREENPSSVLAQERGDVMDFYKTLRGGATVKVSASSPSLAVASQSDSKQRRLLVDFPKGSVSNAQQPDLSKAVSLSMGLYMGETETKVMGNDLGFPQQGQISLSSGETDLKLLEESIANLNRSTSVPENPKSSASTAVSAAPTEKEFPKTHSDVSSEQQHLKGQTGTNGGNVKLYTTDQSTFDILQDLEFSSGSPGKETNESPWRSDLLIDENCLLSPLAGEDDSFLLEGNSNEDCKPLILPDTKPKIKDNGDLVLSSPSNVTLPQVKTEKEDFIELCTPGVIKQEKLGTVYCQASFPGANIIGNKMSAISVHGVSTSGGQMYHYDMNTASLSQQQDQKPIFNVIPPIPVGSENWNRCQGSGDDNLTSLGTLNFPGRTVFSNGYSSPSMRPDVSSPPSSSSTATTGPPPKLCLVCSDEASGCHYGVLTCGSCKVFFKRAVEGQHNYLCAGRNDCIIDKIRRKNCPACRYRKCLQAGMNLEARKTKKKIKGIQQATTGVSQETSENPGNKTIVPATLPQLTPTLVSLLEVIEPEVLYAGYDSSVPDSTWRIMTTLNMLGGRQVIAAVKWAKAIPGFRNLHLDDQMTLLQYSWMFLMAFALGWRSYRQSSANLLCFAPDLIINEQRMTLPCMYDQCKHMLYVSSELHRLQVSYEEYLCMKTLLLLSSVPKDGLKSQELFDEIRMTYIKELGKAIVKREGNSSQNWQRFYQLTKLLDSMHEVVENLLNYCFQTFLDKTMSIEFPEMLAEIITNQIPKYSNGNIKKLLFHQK

The target in assay [2] is Bile acid receptor (Homo sapiens) (UniProt Q96RI1). Briefly: ATG_FXR_TRANS: Attagene TRANS-FACTORIAL HepG2 Assay for Farnesoid X Receptor (FXR) (AID 2282979).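 Further: hits raise reporter mRNA above DMSO so AC50 marks FXR activation.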 The conditions noted are these: HepG2 Attagene TRANS FXR-GAL4 reporter transcription. The gist of the method: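 HepG2 cells were transiently transfected with GAL4-UAS reporters driven by chimeric NR-Gal4 proteins and dosed for 24 h. Reporter mRNA was quantified by RT-PCR, fluorescent labelling, HpaI digestion and capillary electrophoresis, with gain of signal scored versus DMSO.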
Bile acid receptor (Homo sapiens), sequence (Q96RI1 whole entry, looked up, the tested form may be a part): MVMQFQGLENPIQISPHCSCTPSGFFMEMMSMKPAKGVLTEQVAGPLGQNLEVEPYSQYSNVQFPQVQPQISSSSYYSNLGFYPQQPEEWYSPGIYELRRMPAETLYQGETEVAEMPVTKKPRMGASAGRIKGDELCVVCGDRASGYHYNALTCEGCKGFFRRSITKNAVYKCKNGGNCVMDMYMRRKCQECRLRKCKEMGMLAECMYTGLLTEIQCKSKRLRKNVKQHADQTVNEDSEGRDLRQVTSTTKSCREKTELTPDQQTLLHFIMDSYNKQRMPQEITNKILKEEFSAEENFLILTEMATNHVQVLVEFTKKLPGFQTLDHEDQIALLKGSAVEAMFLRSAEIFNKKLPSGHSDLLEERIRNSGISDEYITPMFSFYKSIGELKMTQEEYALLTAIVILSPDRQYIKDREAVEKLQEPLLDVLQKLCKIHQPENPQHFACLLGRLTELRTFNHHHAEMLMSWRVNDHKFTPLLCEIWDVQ

Assay [3] addresses Oxysterols receptor LXR-alpha (Homo sapiens) (UniProt Q13133). The experiment in a line: ATG_LXRa_TRANS: Attagene TRANS-FACTORIAL HepG2 Assay for human Liver X Receptor alpha (LXRa) (AID 2282980). The conditions noted are these: HepG2 Attagene TRANS reporter, LXRa transactivation. The gist of the method:
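HepG2 cells transiently transfected with GAL4-UAS reporter units for chimeric NR-Gal4 proteins, exposed to chemicals for 24 h. Reporter mRNA quantified by RT-PCR and capillary electrophoresis; gain of signal fitted relative to DMSO.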

Assay [4] has as its target Oxysterols receptor LXR-beta (Homo sapiens) (UniProt P55055). The experiment in a line: ATG_LXRb_TRANS: Attagene TRANS-FACTORIAL HepG2 Assay for human Liver X Receptor beta (LXRb) (AID 2282981). The conditions noted are these: HepG2 Attagene TRANS GAL4-LXRb reporter, mRNA. In short, it runs like this: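 After 24 h chemical treatment of transfected HepG2 cells carrying exogenous NR-Gal4 chimeras, reporter mRNA was quantified by fluorescent RT-PCR and capillary electrophoresis; activity taken as increase over DMSO controls.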

Assay [5] has as its target Hepatocyte nuclear factor 4-alpha (Homo sapiens) (UniProt P41235). Briefly: ATG_HNF4a_TRANS: Attagene TRANS-FACTORIAL HepG2 Assay for human Hepatocyte Nuclear Factor 4 alpha (HNF4a) (AID 2282982). The conditions noted are these: HepG2 HNF4a transactivation reporter, mRNA readout. In short, it runs like this:
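Activity of an exogenous HNF4a–Gal4 fusion scored as induced GAL4-UAS reporter transcripts after 24 h chemical exposure of transfected human HepG2 cells. Read-out via RT-PCR with 6-FAM labelling and capillary electrophoresis; rise over DMSO baseline.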

Assay [6] can be described thus: ATG_M_06_TRANS: Attagene TRANS-FACTORIAL HepG2 Assay for M06 Transcription Factor (Internal Marker) (AID 2282983).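 Further: reporter transcript level by RT-PCR then capillary electrophoresis fluorescence.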 The conditions noted are these: HepG2 Attagene TRANS M06 internal marker reporter. The gist of the method: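 mRNA levels of a reporter transcript, quantified as FAM fluorescence on capillary electrophoresis, served as readout. HepG2 cells expressing exogenous GAL4-chimera reporter constructs were exposed for 24 h. Gain of signal over DMSO was evaluated.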

The nature of assay [7]: ATG_M_32_TRANS: Attagene TRANS-FACTORIAL HepG2 Assay for M32 Transcription Factor (Internal Marker) (AID 2282984).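 Further: transcript level of a background control reporter unit measured by RT-PCR and capillary electrophoresis.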 The conditions noted are these: HepG2 Attagene TRANS M32 internal marker reporter. The gist of the method: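 Internal background reporter in transfected HepG2: after 24 h chemical exposure, RNA reverse-transcribed, reporter cDNA amplified, fluorescently labelled and HpaI-cut, then sized by capillary electrophoresis. Gain of signal fitted against DMSO control.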

Assay [8] concerns the target Transcriptional activator Myb (Homo sapiens) (UniProt P10242). Briefly: ATG_Myb_CIS: Attagene CIS-FACTORIAL HepG2 Assay for human Myeloblastosis (Myb) Proto-Oncogene Transcription Factor (AID 2282986; active means hit-call score of the fitted dose curve at least 0.9, where 1 is the maximum; inactive means score below 0.9). The conditions noted are these: HepG2 Attagene CIS-FACTORIAL Myb reporter transcription; actives raise or lower the signal. The gist of the method: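 Fluorescence signals from capillary electrophoresis of RT-PCR-amplified reporter cDNA give the read-out. Cells: HepG2 transfected with multiple cis-regulated reporter units. Exposure lasts 24 hours; DMSO defines baseline for gain or loss of signal.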

Assay [9] has as its target Nuclear respiratory factor 1 (Homo sapiens) (UniProt Q16656). The experiment in a line: ATG_NRF1_CIS: Attagene CIS-FACTORIAL HepG2 Assay for human Nuclear Respiratory Factor 1 (NRF1) Orphan Gene (AID 2282987; active means hit-call score of the fitted dose curve at least 0.9, where 1 is the maximum; inactive means score below 0.9). The conditions noted are these: HepG2 NRF1 cis-element reporter, Attagene multiplex; actives raise or lower the signal. The gist of the method: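 Transcriptional reporter readout, one component of a 52-endpoint multiplexed HepG2 panel. Exposure 24 h; mRNA detected via RT-PCR and fluorescent capillary electrophoresis; fitting in both directions against DMSO.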

The target of assay [10] is Nuclear receptor subfamily 4 group A member 2 (Homo sapiens) (UniProt P43354). The experiment in a line: ATG_NURR1_TRANS: Attagene TRANS-FACTORIAL HepG2 Assay for human Nuclear Receptor Related Protein 1 (NURR1) (AID 2282985). The conditions noted are these: HepG2 Attagene TRANS reporter, mRNA readout. The gist of the method: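 Reporter transcript induction, measured by RT-PCR with fluorescent labelling, HpaI digestion and capillary electrophoresis, after 24 hr dosing of human HepG2 cells transiently expressing an exogenous NR-Gal4 fusion with GAL4-UAS-driven reporters; DMSO as baseline.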
Nuclear receptor subfamily 4 group A member 2 (Homo sapiens), sequence (P43354 whole entry, looked up, the tested form may be a part): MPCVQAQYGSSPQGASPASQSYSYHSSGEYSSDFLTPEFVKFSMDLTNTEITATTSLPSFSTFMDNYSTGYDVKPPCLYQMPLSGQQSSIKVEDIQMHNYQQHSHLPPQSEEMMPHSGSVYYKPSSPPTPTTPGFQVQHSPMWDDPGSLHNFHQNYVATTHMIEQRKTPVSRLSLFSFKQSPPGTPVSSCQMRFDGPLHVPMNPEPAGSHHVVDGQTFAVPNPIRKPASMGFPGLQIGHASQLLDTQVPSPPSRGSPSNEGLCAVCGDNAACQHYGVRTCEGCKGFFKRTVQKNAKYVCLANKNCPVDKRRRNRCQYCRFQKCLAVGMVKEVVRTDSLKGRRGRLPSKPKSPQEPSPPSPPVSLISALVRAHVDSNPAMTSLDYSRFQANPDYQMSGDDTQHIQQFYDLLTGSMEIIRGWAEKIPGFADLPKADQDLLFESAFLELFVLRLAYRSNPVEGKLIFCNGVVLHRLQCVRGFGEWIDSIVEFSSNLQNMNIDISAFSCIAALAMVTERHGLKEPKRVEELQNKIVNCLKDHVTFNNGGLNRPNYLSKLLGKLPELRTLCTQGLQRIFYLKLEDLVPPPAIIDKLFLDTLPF

Values joined by “and” are separate entries in the source; they are usually repeats but may differ in a detail not shown here. Equal values may be shown once. Results filed as inconclusive are left out. Some compounds were tested as several samples or in several runs, with calls that do not always agree. Active and inactive are the calls of the source. How the source made its calls, unless noted: active means hit-call score of the fitted dose curve at least 0.9, where 1 is the maximum; inconclusive means response in the unintended direction; inactive means score below 0.9.

Transcriptional activator Myb (Homo sapiens), sequence (P10242 whole entry, looked up): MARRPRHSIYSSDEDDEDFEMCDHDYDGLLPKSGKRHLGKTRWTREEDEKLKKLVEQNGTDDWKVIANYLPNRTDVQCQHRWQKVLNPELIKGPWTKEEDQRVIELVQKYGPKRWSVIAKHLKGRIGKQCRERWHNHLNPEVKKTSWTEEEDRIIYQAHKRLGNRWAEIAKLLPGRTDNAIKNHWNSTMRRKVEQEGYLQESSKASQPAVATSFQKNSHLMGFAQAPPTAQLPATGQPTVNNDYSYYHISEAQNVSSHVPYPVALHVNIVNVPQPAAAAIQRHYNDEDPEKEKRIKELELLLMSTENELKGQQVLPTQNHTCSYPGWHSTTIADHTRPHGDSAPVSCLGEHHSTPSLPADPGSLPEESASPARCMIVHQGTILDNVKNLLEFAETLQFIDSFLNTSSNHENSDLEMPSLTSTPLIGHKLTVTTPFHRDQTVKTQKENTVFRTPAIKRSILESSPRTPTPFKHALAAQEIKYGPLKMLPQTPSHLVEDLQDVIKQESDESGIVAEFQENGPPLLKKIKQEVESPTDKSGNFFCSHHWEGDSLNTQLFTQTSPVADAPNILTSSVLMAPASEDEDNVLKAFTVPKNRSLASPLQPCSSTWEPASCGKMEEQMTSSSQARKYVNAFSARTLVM
Nuclear respiratory factor 1 (Homo sapiens), sequence (Q16656 whole entry, looked up): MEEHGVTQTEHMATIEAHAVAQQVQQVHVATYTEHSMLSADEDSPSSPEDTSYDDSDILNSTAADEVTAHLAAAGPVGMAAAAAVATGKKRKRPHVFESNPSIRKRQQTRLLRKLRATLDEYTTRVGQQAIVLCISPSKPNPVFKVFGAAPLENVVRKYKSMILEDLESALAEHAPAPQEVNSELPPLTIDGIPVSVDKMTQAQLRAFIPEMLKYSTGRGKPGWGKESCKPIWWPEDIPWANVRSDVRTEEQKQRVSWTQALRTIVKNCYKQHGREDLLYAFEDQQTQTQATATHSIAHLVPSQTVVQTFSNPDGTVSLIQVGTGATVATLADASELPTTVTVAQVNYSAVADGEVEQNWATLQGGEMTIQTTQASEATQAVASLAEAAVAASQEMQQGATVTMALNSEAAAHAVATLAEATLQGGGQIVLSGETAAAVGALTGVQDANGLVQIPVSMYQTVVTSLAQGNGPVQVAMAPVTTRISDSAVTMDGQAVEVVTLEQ
Oxysterols receptor LXR-beta (Homo sapiens), sequence (P55055 whole entry, looked up, the tested form may be a part): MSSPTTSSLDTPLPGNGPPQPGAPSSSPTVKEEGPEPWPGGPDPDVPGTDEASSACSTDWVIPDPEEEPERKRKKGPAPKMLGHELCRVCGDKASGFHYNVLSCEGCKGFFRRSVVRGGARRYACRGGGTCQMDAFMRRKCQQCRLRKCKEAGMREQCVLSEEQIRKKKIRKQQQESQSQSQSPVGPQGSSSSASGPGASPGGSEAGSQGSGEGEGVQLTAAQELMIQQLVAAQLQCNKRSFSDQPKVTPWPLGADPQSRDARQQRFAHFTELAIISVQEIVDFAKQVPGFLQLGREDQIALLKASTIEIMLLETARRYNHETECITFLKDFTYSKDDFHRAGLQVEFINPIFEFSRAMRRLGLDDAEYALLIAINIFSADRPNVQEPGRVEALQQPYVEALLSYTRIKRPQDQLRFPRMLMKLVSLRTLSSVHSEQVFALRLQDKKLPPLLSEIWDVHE
Hepatocyte nuclear factor 4-alpha (Homo sapiens), sequence (P41235 whole entry, looked up, the tested form may be a part): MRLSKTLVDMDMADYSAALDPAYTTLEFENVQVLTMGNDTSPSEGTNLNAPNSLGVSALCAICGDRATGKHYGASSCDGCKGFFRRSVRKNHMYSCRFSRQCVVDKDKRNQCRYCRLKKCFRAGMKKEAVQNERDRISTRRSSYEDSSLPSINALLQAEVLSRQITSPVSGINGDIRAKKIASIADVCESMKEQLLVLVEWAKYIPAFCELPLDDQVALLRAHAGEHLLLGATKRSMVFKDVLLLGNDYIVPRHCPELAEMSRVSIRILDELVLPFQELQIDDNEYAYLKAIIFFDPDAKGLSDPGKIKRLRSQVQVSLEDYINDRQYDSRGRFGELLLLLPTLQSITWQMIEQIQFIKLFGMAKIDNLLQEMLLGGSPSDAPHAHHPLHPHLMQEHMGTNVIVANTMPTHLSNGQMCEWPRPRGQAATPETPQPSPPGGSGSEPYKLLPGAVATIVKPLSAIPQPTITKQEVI
Oxysterols receptor LXR-alpha (Homo sapiens), sequence (Q13133 whole entry, looked up, the tested form may be a part): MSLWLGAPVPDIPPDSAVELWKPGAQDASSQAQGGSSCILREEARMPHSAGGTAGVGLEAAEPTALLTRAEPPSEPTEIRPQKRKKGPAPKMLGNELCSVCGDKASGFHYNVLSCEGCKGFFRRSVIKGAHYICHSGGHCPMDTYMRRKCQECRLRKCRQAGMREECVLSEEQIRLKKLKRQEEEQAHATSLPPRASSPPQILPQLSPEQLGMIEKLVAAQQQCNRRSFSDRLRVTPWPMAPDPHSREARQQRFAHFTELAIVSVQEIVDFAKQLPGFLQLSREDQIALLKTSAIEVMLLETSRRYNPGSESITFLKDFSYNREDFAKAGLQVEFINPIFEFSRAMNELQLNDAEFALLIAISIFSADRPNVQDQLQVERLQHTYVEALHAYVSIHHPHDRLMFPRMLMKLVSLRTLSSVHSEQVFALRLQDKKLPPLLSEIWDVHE

In the case of `O=c1c(-c2ccc(O)cc2)coc2cc(O)ccc12`, the call in assay [1], in assay [2], in assay [3], in assay [4], in assay [5] and in assay [6] was inactive. Also, the outcome in [7], in [8] and in [9] was inactive.
As for `OCCC(F)(F)C(F)(F)C(F)(F)C(F)(F)C(F)(F)C(F)(F)F`, the compound was classed as inactive in assay [1], in assay [2], in assay [3], in [4], in assay [6] and in [7]. Besides, the call in assay [8] and in assay [9] was inactive.
With `OC1CCC(C2CCCCC2)CC1` (stereo unspecified), the result in [1], in [2], in assay [3], in assay [4], in assay [6] and in assay [7] was inactive. Moreover, the call in assay [8] and in assay [9] was inactive.
As for `CCCCCCCCCCCCN1CCCC1=O`, the compound was called inactive in assay [1], in [2], in [4], in [7], in assay [8] and in assay [9].
On to `CCC(=C(c1ccc(O)cc1)c1ccc(OCCN(C)C)cc1)c1ccccc1`, for which the call in assay [1], in assay [2], in assay [3], in [4], in assay [5] and in assay [6] was inactive. For the same compound, the outcome in assay [7], in assay [8] and in assay [9] was inactive. In assay [8], the AC50 is 11.3 µM (active).
`N#C[C@@H]1CC(F)(F)CN1C(=O)CNC1CC2CCC(C1)N2c1ncccn1` (stereo partly specified): the result in [1], in assay [2], in [3], in [7], in [8] and in [9] was inactive.
For the compound `ClC1=C(Cl)C(Cl)(Cl)C(Cl)=C1Cl`, the call in assay [1], in [3], in [4], in assay [5], in assay [6] and in assay [7] was inactive. Also, the compound was called inactive in assay [8]. Moreover, the AC50 was 13.6 µM (active) in assay [8]; 14 µM (active) and 9.06 µM (active) in assay [9].
For `C=C(C)C(=O)OCCC(F)(F)C(F)(F)C(F)(F)C(F)(F)C(F)(F)C(F)(F)F`, the compound was classed as inactive in [1], in assay [2], in assay [4], in [7], in assay [8] and in assay [9].
Turning to `NCC(F)(F)C(F)(F)C(F)(F)C(F)(F)C(F)(F)C(F)(F)C(F)(F)F`, the outcome in assay [1], in assay [2], in assay [5], in [6], in assay [8] and in assay [9] was inactive.
Regarding `CCc1ccc(CCOc2ccc(CC3SC(=O)NC3=O)cc2)nc1` (stereo unspecified), the call in [1], in [3], in assay [4], in assay [5], in assay [8] and in [9] was inactive.
`CCCCCCC(=O)O`: the result in assay [1], in [2], in assay [3], in assay [4], in assay [5] and in assay [6] was inactive. Further, the result in assay [7], in [8] and in assay [9] was inactive.
Consider `CC(C)(C)c1cccc(C(C)(C)C)c1O`, for which the compound was classed as inactive in assay [1], in assay [2], in assay [4], in [7], in assay [8] and in assay [9]. Moreover, the AC50 in assay [3] was 49.7 µM (active).
`CC(O)CO` (stereo unspecified): the compound was called inactive in assay [1], in assay [2], in assay [6], in [8] and in assay [9].
On to `COC(=O)CCCCC(=O)OC`, for which the outcome in assay [1], in assay [2], in assay [6], in assay [7], in assay [10] and in assay [8] was inactive. The compound was called inactive in assay [9].
Regarding `CCCOc1sc(C(=O)N2CCC(c3cc(CN)ccc3F)CC2)c(C)c1Br`, the compound was called inactive in assay [1], in [2], in assay [5], in [7], in [8] and in assay [9]. The AC50 in assay [3] is 1.34 µM (active); in [4] it was 1.46 µM (active).
`CCCCC(CC)COC(=O)CCCCC(=O)OCC(CC)CCCC` (stereo unspecified): the compound was classed as inactive in assay [1], in [2], in [3], in assay [5], in assay [8] and in [9].
